From PubChem
Only some compounds are listed: those with a hit (about 11% of all), similar ones and a draw of the others.
HCV inhibitor – qHTS Assay for Inhibitors of Hepatitis C Virus (HCV) | Huh7.5.1 HCVcc-Cre infection, luciferase reporter, 44 h | Potency, µM (doses to about 41.8 µM), for inactives: at the top dose activity change, negative = inhibition, actives largely listed as inhibitors | 3.4% of 340,000 active
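After 44 h co-culture of compound, cells and HCVcc-Cre (~0.5 moi), substrate is added for 15 min at room temperature and luciferase measured over 15 sec. Cells were seeded at 1,000/well and pre-cultured 4 h.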
Pf growth 48h – Primary qHTS for delayed death inhibitors of the malarial parasite plastid, 48 hour incubation. P. falciparum luciferase growth in erythrocytes, 48 h. 5.9% of 310,000 active. AID 504832, 2011. Potency, µM (top dose mostly 28.7 µM), for inactives: at the highest dose activity change, negative = inhibition, most hits filed as inhibitors
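Erythrocytes infected with P. falciparum carrying an integrated firefly luciferase reporter (2% hematocrit, 0.1% parasitemia final) were exposed to compounds in RPMI 1640 with 0.5% Albumax at 37 C, 5% CO2. Growth inhibition was scored as reduced luminescence.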
Pf growth 96h – Primary qHTS for delayed death inhibitors of the malarial parasite plastid, 96 hour incubation; Potency, µM (highest dose often 28.7 µM), for the others: at the highest dose activity change, negative = inhibition, usual class: inhibitors; P. falciparum luciferase reporter growth, 96 h; 6.9% of 320,000 active
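96 h incubation, 37 C, 5% CO2, of luciferase-reporter P. falciparum-infected RBCs (2% hematocrit, 0.05% parasitemia final) with test compounds; endpoint luminescence.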
AmpC inh detg – qHTS Inhibitors of AmpC Beta-Lactamase (assay with detergent); Potency, µM (titrated, usually from 114 µM), for inactives: at the top dose activity change, negative = inhibition, hits mostly inhibitors; AID 485294, 2010; 0.041% of 370,000 active; P00811; AmpC hydrolysis of nitrocefin, absorbance 480 nm, 0.01% Triton;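 also: 0% = no-compound wells and -100% = no-enzyme wells; nearly all actives have a fitted effect of over 25% in size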
Target sequence (P00811 whole entry, looked up): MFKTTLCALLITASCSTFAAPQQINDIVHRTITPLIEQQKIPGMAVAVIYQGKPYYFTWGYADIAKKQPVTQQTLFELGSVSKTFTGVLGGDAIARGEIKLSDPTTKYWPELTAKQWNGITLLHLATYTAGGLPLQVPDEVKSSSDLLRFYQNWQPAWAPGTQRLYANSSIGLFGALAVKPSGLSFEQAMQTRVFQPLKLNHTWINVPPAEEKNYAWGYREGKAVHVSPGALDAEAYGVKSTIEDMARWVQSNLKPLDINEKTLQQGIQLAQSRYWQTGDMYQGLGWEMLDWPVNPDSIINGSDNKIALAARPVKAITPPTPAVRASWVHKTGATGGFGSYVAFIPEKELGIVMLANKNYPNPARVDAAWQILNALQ
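20 mM phosphate pH 7.0 + 0.01% (detergent screen) or 0.0001% Triton X-100; 5.3 nM AmpC reagent; cpd preinc 15 min RT; nitrocefin (800 uM stock) to start; A480 q20 s × 4 min; Activity was normalised to no-enzyme and no-compound control wells.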
AmpC inh no detg – qHTS Inhibitors of AmpC Beta-Lactamase (assay without detergent) | P00811 | AmpC nitrocefin hydrolysis, absorbance 480 nm, 0.0001% Triton | 0.52% of 330,000 active | Potency, µM (titrated, usually from 57.1 µM), for inactives: at the top dose activity change, negative = inhibition, hits mostly inhibitors;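 also: plate controls were no compound for no effect and no enzyme for full effect; nearly all actives have a fitted effect of over 20% in size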
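20 mM phosphate pH 7.0 + 0.01% (detergent screen) or 0.0001% Triton X-100; 5.3 nM AmpC reagent; cpd preinc 15 min RT; nitrocefin (800 uM stock) to start; A480 q20 s × 4 min; Activity was normalised to no-enzyme and no-compound control wells.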
AMA1-RON2 inh – qHTS for Inhibitors of AMA1-RON; Towards Development of Antimalarial Drug Lead: Primary Screen. AlphaScreen AMA1-biotinylated RON2 peptide binding. Potency, µM (doses to about 58.2 µM), for the others: at the top dose activity change, negative = inhibition, most hits filed as inhibitors. 0.2% of 360,000 active. AID 720542, 2013;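 also: 0% = vehicle wells and -100% = peptide control; nearly all actives have a fitted effect of over 45% in size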
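AMA1 (3D7) with his tag at 25 nM final met compounds first, then biotinylated RON2 peptide at 25 nM; detection used donor plus acceptor beads, 10 µg/mL apiece, read by AlphaScreen after 30 min at room temperature.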
* hit, by the source's call; ? = inconclusive; / = no result shown; ! = repeats disagree; [ ] = another dose, or the depositor's remark. Calls follow the shape of the dose curve; as a rule, active = well fitted curve in the direction sought with a large enough effect; inconclusive = small, poorly fitted or top-dose-only effect, or another doubt; inactive = no such curve, though single readings can be large; an effect the other way counts as inactive or inconclusive. Unless noted, % is scaled to controls: 0 for no effect and ±100 for the full control effect; potency is read from the fitted curve at half-maximal effect.

SMILES	HCV inhibitor	Pf growth 48h	Pf growth 96h	AmpC inh detg	AmpC inh no detg	AMA1-RON2 inh
O=C1CC(N(CCc2ccccc2)C(=S)Nc2cc(Cl)ccc2Cl)C(=O)N1c1c(Cl)cccc1Cl (stereo unspecified)	?	?	10µM*	-3%	-36%	0%
Cc1ccc(-n2c(SCC(=O)NCc3ccccc3)nc3n[nH]c(C)c3c2=N)cc1Cl	/	/	/	2%	/	/
C[n+]1cn(Cc2ccc(C#N)cc2)c2ccccc21	6%	-35%	?	-5%	-7%	-2%
Cc1c(N=Cc2cc(Br)cc(Br)c2O)cccc1C(=O)O	-7%	12µM*	?	-2%	-17%	7%[2.32 µM]
Cc1nc2ccc(NC(=O)c3ccc(Cl)c(NC(=O)c4cccs4)c3)cc2s1	10µM*	-3%	0%	-9%	-6%	-13%
O=C(Nc1nccs1)c1cccc(NC(=O)C2CC2)c1	-6%	-15%	13µM*	4%	-30%	4%
CC(=O)NN1C(=O)/C(=C/c2ccc(Br)o2)SC1=S	0%	/	-3%	-14%	-17%	32µM*
COC(=O)c1cc(NC(=O)c2oc(=O)c3ccccc3c2-c2ccccc2)cc(C(=O)OC)c1	/	/	/	2%	/	/
Cc1ccc(C(=O)NC(=S)Nc2ccc(NC(=O)c3cccs3)cc2)cc1[N+](=O)[O-]	-10%	-1%	9.3µM*	2%	-15%	43%
O=C(C1=C[C@H](C2CC2)C[C@H](OCc2ccc(CO)cc2)O1)N1CCN(Cc2ccc3c(c2)OCO3)CC1	?	?	?	9%	142%	10%
O=C(c1ccccc1F)N1CCN(C(=O)C(c2ccccc2)c2ccccc2)CC1	-1%	-17%	0.29µM*	-9%	59%	-3%
O=C(Nc1ccccc1)c1cccc(N2C(=O)C3C4C=CC(C5CC45)C3C2=O)c1 (stereo unspecified)	?	-20%	?	0%	-20%	-2%
Cc1ccc(-n2c(SCC(=O)NCCN3C(=O)CSC3=O)nnc2-c2ccccc2)cc1	1%	-11%	15µM*	-18%	37%	2%
Cc1c(NC(=O)COC(=O)COc2ccc(Nc3ccccc3)cc2)c(=O)n(-c2ccccc2)n1C	16%	25%	-5%	-1%	159%	-25%
Cn1c(=O)[nH]c(=O)c2c1nc(N1CCN(c3cccc(Cl)c3)CC1)n2CCCc1ccccc1	2%	15%	-22%	3%	-11%	/
COC(=O)/C(=C\c1ccc2c(c1)c1ccccc1n2C)NC(=O)c1ccccc1	-29%	?	1.2µM*	-11%	-19%	-12%
Cc1ccc(NC(=O)C2CCCN(S(=O)(=O)c3ccc4[nH]c(=O)ccc4c3)C2)cc1Cl (stereo unspecified)	/	/	/	-5%	/	/
NC(=O)c1ccccc1NC(=O)/C=C/c1c(Cl)cccc1Cl	?	180%	13µM*	-4%	-20%	-6%
COc1ccc(NC(=O)COc2ccc(S(=O)(=O)N3CCOCC3)cc2C)cc1OC	?	-3%	?	-14%	17%	-14%
CCCCc1c(O)nc2ccccn2c1=O	-1%	?	12µM*	-10%	-11%	-16%
COc1ccc(-n2ccn(CC(=O)NCCc3ccccc3)c(=O)c2=O)cc1OC	/	/	/	19%	/	/
CCN(C[C@H]1N[C@@](C)(C(=O)OC)[C@H]2C(=O)N(C)C(=O)[C@@H]12)C(=O)Nc1ccc(OC)cc1	2.5µM*	/	/	/	-11%	0%
Cc1nn2c(C)c(C(=O)N3CCN(c4ccc(Cl)cc4)CC3)cnc2c1-c1ccc(F)cc1	/	/	/	0%	/	/
Cc1[nH]n(C(N)=S)c(=O)c1N=Nc1ccc2ccccc2c1	7%	28%	4.7µM*	0%	-44%	37%
COc1cc(C(=O)Nc2ccc3c(c2)N(C(=O)CCN(C)C)c2ccccc2CC3)cc(OC)c1OC	?	10µM*	9.3µM*	3%	187%	-8%
SMILES	HCV inhibitor	Pf growth 48h	Pf growth 96h	AmpC inh detg	AmpC inh no detg	AMA1-RON2 inh
Cc1cccc(C(=O)Nc2c(-c3ccc(F)cc3)nc3ccccn23)c1	/	/	/	3%	/	/
COc1ccc(-c2nc3ccccc3c(=O)n2CCOc2cccc(C)c2C)cc1	0%	6%	-19%	?	-11%	0%
Cc1cccc(CSc2nnc(CCCCCNC(=O)OC(C)(C)C)o2)c1	?	9.3µM*	-9%	2%	99%	6%
CCN1CCN(C(=O)C2CCN(S(=O)(=O)c3ccc(Br)cc3)CC2)CC1	1%	0%	?	-13%	37%	-8%
C#CCOCCOCCOCCNc1nc(N2CCN(C(=O)[C@H]([C@@H](C)CC)n3cc(CCC(=O)O)nn3)CC2)nc(N2CCN(C(=O)[C@H](CCCCN)n3cc(CCCC)nn3)CC2)n1	-21%[8.37 µM]	/	/	/	/	-2%
Cc1ccc(-n2c(=O)c3ccc(C(=O)NCc4ccccc4Cl)cc3n(Cc3ccccc3F)c2=O)cc1	/	/	/	0%	/	/
O=C(CCc1ccccc1)OCCN1CCOCC1	21%	67%	10µM*	?	2%	4%
COc1ccc(-c2[nH]ncc2CN(CC2CCC(=O)N2)C(C)C)cc1F (stereo unspecified)	-26%	4%	8.3µM*	0%	4%	15%
CCOC(=O)CC(=O)CSc1nc(-c2cccnc2)cc(C)c1C#N	3%	31%	-5%	-14%	-12%	18%
COC(=O)C(C)Sc1nnc2cc(C)c3cc(C)cc(C)c3n12 (stereo unspecified)	/	/	/	0%	/	/
CCOC(=O)C1=C(Nc2ccc(Cl)cc2)OCC1=O	-9%	12µM*	2.6µM*	-11%	105%	14%
COc1cc(O)ccc1-c1nc2ccc(Br)cn2c1Nc1ccccc1C	/	/	/	18%	/	/
CC(=O)c1ccccc1NC(=O)CSc1nc2ccccc2c(=O)n1CCCN1CCOCC1	-12%	/	/	/	-19%	15%
